# According to PubChem BioAssay (Tox21):
# Where “and” joins values, the source holds several entries; their conditions need not be identical. Identical values can stand only once. Records with an inconclusive call do not appear. A call without a number means that no potency is given here. More than one record can exist for a structure, and the calls need not agree. Calls of active or inactive are those of the source. Calls follow the shape of the full dose curve.
# Experiment: qHTS assay for small molecule agonists of the p53 signaling pathway (AID 651631); also: nearly all actives have a fitted effect of over 15% in size
# Conditions: HCT-116 p53RE-bla reporter, beta-lactamase FRET ratio, 16 h; series mostly up to 73.3 µM
# Source text: U.S. Tox21 Program National Center for Advancing Translational Sciences [NCATS] NIH Chemical Genomics Center [NCGC] U.S. Environmental Protection Agency [EPA] National Institutes of Environmental Health Sciences [NIEHS] National Toxicology Program [NTP] U.S. Food and Drug Administration [FDA] Tox21 Assay Overview: p53, a tumor suppressor protein, is activated following cellular insult, including DNA damage and other cellular stresses. The activation of p53 regulates cell fate by inducing DNA repair, cell cycle arrest, apoptosis, or cellular senescence. The activation of p53, therefore, is a good indicator of DNA damage and other cellular stresses. The CellSensor p53RE-bla HCT-116 cell line (Invitrogen) contains a stably integrated beta-lactamase reporter gene under control of the p53 response elements. The activation of the reporter gene under culture conditions can be detected by fluorescence intensity. This cell line was used to screen the Tox21 compound library in a 1536-well plate format and to identify agonists that activate the p53 signaling pathway.
# Tox21 Assay Protocol Summary: The p53RE-bla cells were dispensed at 4,000 cells/5 ul/well in 1536-well black wall/clear bottom plates using a Multidrop dispenser. After the assay plates were incubated at a 37 C/5% CO2 incubator for 5 hours, 23 nL of compounds dissolved in DMSO, positive controls or DMSO only was transferred to the assay plate by a pin tool. The plates were incubated at 37 C for 16 hours. After 1 uL of LiveBLAzerTM B/G FRET substrate was added using a Flying Reagent Dispenser, the plates were incubated at room temperature for 2 hours, and fluorescence intensity was measured by an Envision plate reader.
# Potency is read from the fitted curve at half-maximal effect.
row,Compound,Potency
1,O=C(O)CCCC(=O)O,inactive
2,CCCCCCCCCCCCO,inactive
3,C[C@]12CC[C@@H]3c4ccc(O)cc4CC[C@H]3[C@@H]1CC[C@@H]2O,13.3 µM (active) and 19.3 µM (active) and 9.69 µM (active)
4,CCO[Si](CCCNC(N)=O)(OCC)OCC,inactive
5,C/C=C/C(=O)N(CC)c1ccccc1C,inactive
6,O=[Se](O)O,24.4 µM (active) and inactive
7,c1ccc2c(c1)[nH]c1ccccc12,inactive
8,O=C1OC2(c3ccccc31)c1cc(I)c(O)c(I)c1Oc1c2cc(I)c(O)c1I,inactive
9,c1ccc2ncccc2c1,inactive
10,O=C1CCc2ccccc2O1,inactive
11,Cc1ccc(C)c(O)c1,inactive
12,COc1cc([C@H]2Oc3cc([C@H]4Oc5cc(O)cc(O)c5C(=O)[C@@H]4O)ccc3O[C@@H]2CO)ccc1O,inactive
13,C=CCNCC=C,inactive
14,COc1ccc(C(=O)c2ccccc2O)c(O)c1,inactive
15,COC(=O)c1ccc(C)cc1,inactive
16,C=CN1CCCC1=O,inactive
17,CNC[C@H](O)c1ccc(O)c(O)c1,inactive
18,C=C[Si](OCCOC)(OCCOC)OCCOC,inactive
19,O=C(CCCN1CCC(O)(c2ccc(Cl)cc2)CC1)c1ccc(F)cc1,inactive
20,COC(=O)CC(=O)OC,inactive

row,Compound,Potency
1,Cc1ccc(C(C)(C)C)cc1,inactive
2,Cc1ccc(S(=O)(=O)NCl)cc1,inactive
3,CC/C(=C(/CC)c1ccc(O)cc1)c1ccc(O)cc1,9.44 µM (active) and 13.6 µM (active) and 15.4 µM (active)
4,CCCOCCO,inactive
5,CCCCCC1C(=O)CCC1CC(=O)OC (stereo not given),inactive
6,COCCOCCOCCO,inactive
7,CCCCCC=O,inactive
8,ClC/C=C/CCl,inactive
9,CC(=O)[C@@]1(O)CC[C@H]2[C@@H]3C[C@H](C)C4=CC(=O)C=C[C@]4(C)[C@@]3(F)[C@@H](O)C[C@@]21C,inactive
10,Brc1nc2ccccc2s1,inactive
11,C=CC(=O)OCCCC,inactive
12,[Na+],inactive
13,[O-]/[N+](=N\O)c1ccccc1,inactive
14,Nc1ccc(N)c(Cl)c1,inactive
15,Cc1ccc([N+](=O)[O-])c(C)c1,inactive
16,C1COCCN1,inactive
17,C=C[C@@]1(C)CC(=O)[C@]2(O)[C@@]3(C)[C@@H](O)CCC(C)(C)[C@@H]3[C@H](O)[C@H](OC(C)=O)[C@@]2(C)O1,inactive
18,CC1=CC(C)(C)Nc2ccccc21,inactive
19,Nc1ccc2c(O)cc(S(=O)(=O)O)cc2c1,4.86 µM (active) and 2.43 µM (active)
20,O=C(O)c1cc(=O)[nH]c(=O)[nH]1,inactive
